Bioassay records (PubChem BioAssay)
Sampled rows, rich in hits. Any-hit rate of the full collection: about 4.6%.
AHR act: activates the human aryl hydrocarbon receptor | P35869 | AHR-responsive luciferase reporter cells, luminescence | activation, % at 5 µM | actives 2.5% (n = 320,000); in the data active = activation above about 47%;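 note: 0% = vehicle wells and 100% = reference agonist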
GAA850 FXN act: increases GAA850 frataxin promoter reporter activity | HEK293 lucGAA850 FXN promoter luciferase reporter, 24 h; percent of 10 µM SAHA response | activation, % at 6 µM | actives 0.56% (n = 360,000);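 active = activation above the average of all compounds screened plus 3 SD, cutoff fixed separately per campaign, cut at about 7.5% in these data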;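 note: 0% = DMSO wells and 100% = 10 µM SAHA wells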
HSF1 inhib: HSF1 inhibition; activity change, negative = inhibition, % at 7.5 µM (by protocol); NIH3T3-HGL HSE-luciferase, MG132-induced, luminescence 8 h; stronger effect = lower value; actives 0.77% (n = 300,000); AID 2098;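 active = more than half of replicate wells show activity change below -50%, luminescence cut by over half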;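 note: luciferase reports HSF-1 transcriptional activity via heat shock element; 0% = median of DMSO wells and -100% = zero luminescence signal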
HSF-1 act: increases HSF-1 driven luciferase reporter signal; NIH3T3-HGL HSF-1 luciferase reporter, MG132, 8 h; 100% = twice DMSO control signal; actives 1.7% (n = 300,000); AID 504408; activation, % at 9 µM;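 active = mean replicate activation of at least 50% with a set share of replicates each reaching 50%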;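 note: 0% = median of the neutral control wells and 100% = twice that signal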
AHR act cf: confirmation of human aryl hydrocarbon receptor activators; shares compounds with AHR act; human cells, AHR-responsive luciferase reporter, luminescence; activation, % at 9 µM; actives 87% (n = 2,300); AID 2845; in the data active = activation above about 49%;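 note: HepG2 hepatoma cells carrying a DRE-driven firefly luciferase reporter; 0% = vehicle wells and 100% = reference agonist wells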
PXR counter: counter-screen for AHR activators: human PXR activators. shares compounds with AHR act. cell-based PXR reporter, luciferase luminescence. activation, % at 11.6 µM. actives 88% (n = 2,300); in the data active = activation above about 11%;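 note: human hepatoma DPX-2 cells expressing full-length human PXR; 0% = DMSO and 100% = reference agonist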
Target sequence (O75469 whole entry, looked up): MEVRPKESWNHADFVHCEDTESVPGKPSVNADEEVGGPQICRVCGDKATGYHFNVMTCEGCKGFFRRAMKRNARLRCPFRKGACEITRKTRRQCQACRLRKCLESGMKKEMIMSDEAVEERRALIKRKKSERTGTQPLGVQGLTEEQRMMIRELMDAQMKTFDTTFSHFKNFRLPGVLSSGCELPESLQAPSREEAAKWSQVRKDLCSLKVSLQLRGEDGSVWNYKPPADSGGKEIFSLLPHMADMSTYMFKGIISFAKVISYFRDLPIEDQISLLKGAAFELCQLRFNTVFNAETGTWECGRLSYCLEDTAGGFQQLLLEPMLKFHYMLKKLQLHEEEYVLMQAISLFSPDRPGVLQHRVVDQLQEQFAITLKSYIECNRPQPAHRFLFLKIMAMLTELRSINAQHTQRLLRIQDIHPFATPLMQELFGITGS
* hit, by the source's call; nt = no result shown.

SMILES | AHR act | GAA850 FXN act | HSF1 inhib | HSF-1 act | AHR act cf | PXR counter
N#CCCN1CCN(C2=NC(=O)C(=C3CCCCC3)S2)CC1 | 1.5 | -0.1 | 1.1 | 9.5 | nt | nt
C=C(C)CNC(=S)NN=C1c2ccccc2-c2ccccc21 | 92.3* | 4.2 | 13.7 | 36.6 | 87.5* | 55.3*
O=C(N/N=C/c1cc2c(cc1Cl)OCO2)c1ccncc1 | 86.8* | 0.3 | 9.4 | 8.4 | 63.0* | 8.7
CCCC1=[N+](CC(=O)c2ccc(C)cc2)CCn2cccc21 | 81.7* | 0.7 | 0.8 | 4.3 | 111.5* | 21.9*
O=C1NC(=O)/C(=C/c2ccccc2OCc2ccccc2)S1 | 6.5 | 1.1 | 4.4 | -5.5 | nt | nt
Cc1ccc(NC(=O)c2oc3ccc(S(=O)(=O)N4CCC5(CC4)OCCO5)cc3c2C)cc1C | 14.8 | -3.5 | -5.0 | -1.2 | nt | nt
Cc1ccc(-c2nc3cccnc3s2)cc1NS(C)(=O)=O | 142.1* | 6.3 | 6.8 | 21.2 | 120.8* | 37.0*
COc1ccc(Br)cc1C(=O)Nc1ccccc1-c1ccccc1 | 81.5* | 1.1 | 0.7 | -1.1 | 76.2* | 12.7*
COc1ccc(OC)c(NC(=O)c2ccc3c(c2)OCO3)c1 | 111.6* | 1.4 | -2.0 | 10.7 | 101.8* | 22.4*
O=C(CCN1C(=O)/C(=C/c2ccc(F)cc2)SC1=S)NNC(=O)c1ccncc1 | 6.4 | 0.5 | -5.7 | 7.6 | nt | nt
CCN1C(=O)/C(=C/c2cn(-c3ccccc3)nc2-c2cccnc2)SC1=S | nt | 0.2 | nt | nt | nt | nt
COc1cccc(C(=O)Cn2c(NCCO)nc3ccccc32)c1 | 5.2 | 0.2 | -6.2 | -9.2 | nt | nt
CCOC(=O)c1ccc(NC(=O)CCn2nnc3ccccc32)cc1 | 3.6 | -0.5 | 1.1 | -1.0 | nt | nt
CNC(=O)c1ccsc1NC(=O)c1sc2ccccc2c1Cl | 119.8* | 4.2 | 15.1 | 31.5 | 115.6* | 19.1*
COc1cccc(/C=N/NC(=O)c2cc3c(OC)ccc(OC)c3[nH]2)c1O | 84.0* | -8.3 | 2.4 | 10.4 | 20.9 | 10.1
COCCNCc1ccc(Cl)cc1Cl | -1.1 | 3.8 | 7.9 | 3.2 | nt | nt
O=C(Nc1cccc(C(=O)Nc2ccc(Br)cc2)c1)c1ccccc1 | 89.1* | 2.4 | 4.5 | 8.7 | 32.6 | 22.5*
CCOC(=O)C1(CCOc2ccccc2)CCN(Cc2cccc3c2OCO3)CC1 | 4.1 | -5.2 | -3.7 | 1.2 | nt | nt
Cc1ccc(-c2csc(N(C)C(=O)c3c(C)nn(-c4ccccc4)c3Cl)n2)cc1 | 1.1 | -0.3 | -6.7 | -7.6 | nt | nt
Cc1sc(NC(=O)c2ccc(Cl)s2)c(C(N)=O)c1C | 97.7* | 4.4 | 24.5 | 30.0 | 123.3* | 24.3*
CN1C(=O)/C(=C\c2cc(N=Nc3ccccc3)ccc2O)SC1=S | 11.6 | -0.6 | -4.5 | 20.4 | nt | nt
Cc1ccc(C(=O)Nc2ccc3c(c2)OCO3)cc1NC(=O)c1ccco1 | 122.0* | 1.1 | 3.9 | 10.2 | 86.1* | 33.3*
O=C(O)COn1c(-c2ccccc2)nc2ccc([N+](=O)[O-])cc21 | 141.4* | 1.5 | 39.7 | 82.1* | 52.9* | nt
CCc1ccc(-c2cc(C(=O)NN3CCOCC3)c3ccccc3n2)cc1 | 3.7 | 0.2 | 16.3 | 13.4 | nt | nt
COc1cc(C(C)=O)ccc1Oc1ncccn1 | 0.6 | 3.3 | -9.6 | -9.4 | nt | nt
SMILES | AHR act | GAA850 FXN act | HSF1 inhib | HSF-1 act | AHR act cf | PXR counter
COc1ccccc1C(=O)NNC(=O)CCCN1C(=O)/C(=C/c2cccs2)SC1=S | 2.2 | -0.1 | 12.7 | 1.1 | nt | nt
Cc1ccc(-c2nnc(-c3ccccc3)c(N3CCOCC3)n2)cc1 | 2.5 | -1.4 | 0.6 | 11.0 | nt | nt
COCCN(CC(=O)Nc1cccc(C)c1C)C(=O)c1ccc(-n2cccn2)cc1 | 1.6 | 1.0 | nt | nt | nt | nt
CCCn1c(SCC(=O)NC(C)C)nc2sc3c(c2c1=O)CCC3 | -0.8 | 0.1 | 1.9 | -11.4 | nt | nt
Cn1c(=O)n(CCc2ccccc2)c(=O)c2c1nc1n2CCCN1Cc1ccccc1 | 119.1* | -1.0 | 4.6 | -9.5 | 82.6* | 149.5*
COc1ccc(-c2[nH]c(-c3ccc(F)cc3)nc2SCC(=O)NCc2ccco2)cc1OC | 80.4* | -0.7 | 6.8 | -1.5 | 63.1* | 57.2*
Fc1cccc(NC(=S)N2CCc3ccccc32)c1 | nt | 4.4 | nt | nt | nt | nt
Cn1cnc([N+](=O)[O-])c1Oc1cccc2ccccc12 | 82.4* | -2.4 | -3.2 | 7.0 | 81.9* | 20.6*
NS(=O)(=O)c1ccc(Nc2nc(-c3ccc(O)cc3)cs2)cc1 | 3.8 | 0.6 | -3.6 | 2.2 | nt | nt
Cc1ccc2c(C(=O)CNc3nncs3)c(C)[nH]c2c1 | 106.0* | 0.9 | -3.3 | -2.0 | 35.7 | 16.9*
CCCCCCC(=O)Nc1nc(C)c(-c2csc(Nc3cc(Cl)ccc3C)n2)s1 | 79.3* | 0.9 | 7.0 | 5.5 | 80.9* | 16.5*
COc1ccccc1-c1nnc(SCC(=O)Nc2c(Cl)cccc2Cl)o1 | 79.7* | -1.4 | 1.4 | 7.2 | 95.4* | 82.8*
O=C1CCN(Cc2ccccc2)C=C1c1ccc2ccccc2c1 | 83.5* | 2.8 | nt | nt | 108.0* | 39.6*
COc1ccc2sc(-c3ccc(SC)cc3)c(C#CCO)c2c1 | 85.2* | 0.8 | nt | nt | 90.2* | 33.9*
Cc1nc2ccccc2c(=O)n1-c1ccc(NS(=O)(=O)c2cc(F)ccc2F)cc1 | 1.6 | 3.3 | 1.6 | 5.1 | nt | nt
Fc1ccc(N2CCN(c3nc(-c4ccco4)cc(C(F)(F)F)n3)CC2)cc1 | 115.1* | 0.3 | 3.0 | 6.4 | 105.3* | 14.2*
COc1ccc(NC(=O)Nc2cccnc2)c(OC)c1 | 91.0* | -0.7 | -3.2 | -8.2 | 114.7* | 11.5*
Cc1ccccc1-c1nc2cc(Cl)ccc2c(=O)o1 | 0.9 | 2.1 | -7.8 | -4.6 | nt | nt
CCCC(C)C(=O)Nc1nc(C)c(-c2csc(Nc3ccccc3OC)n2)s1 (stereo unspecified) | 124.3* | -1.5 | -1.1 | -12.4 | 71.9* | 61.8*
S=C(N/N=C/c1ccccc1Cl)Nc1cccc(Cl)c1Cl | 118.5* | -2.5 | 12.0 | 22.4 | 102.8* | 30.3*
Cc1csc(SCC(=O)Nc2ccc(Cl)cn2)n1 | 98.2* | 1.5 | -0.4 | 2.2 | 98.4* | nt
COc1ccc(Br)cc1CN(C)C(=O)Cc1ccc(S(=O)(=O)N2CCOCC2)s1 | 1.2 | -0.5 | 4.8 | -7.1 | nt | nt
O=C(Nc1ccccc1C(=O)N/N=C/c1ccco1)c1ccc(F)cc1 | 200.4* | 0.0 | -1.9 | 14.1 | 111.4* | 12.3*
CCc1nn(C(C)C(=O)N(C)Cc2ccccc2)c(=O)c2cc3occc3n12 (stereo unspecified) | 0.8 | -1.1 | -1.1 | -3.6 | nt | nt
CCN(CC)S(=O)(=O)c1ccc(NC(=O)COc2cccc(-n3cnnn3)c2)cc1 | -0.1 | -0.2 | nt | nt | nt | nt
CC(=O)N1CCc2c(sc(NC(=O)C3CC3)c2-c2nc3ccccc3s2)C1 | 105.8* | 2.4 | 0.3 | -1.9 | 99.7* | 28.2*
Clc1ccc2[nH]c3c(NCCN4CCOCC4)ncnc3c2c1 | 80.3* | 1.9 | -13.4 | -31.1 | 92.9* | 50.7*
c1ccc(OCc2nc3ccccc3s2)cc1 | 16.4 | 5.6 | 28.2 | 48.5 | nt | nt
Cc1nnc2c(-c3ccccc3)nc3ccccc3n12 | 89.1* | 2.0 | -0.3 | -20.1 | 109.2* | 13.0*
O=C(COc1ccc2c(c1)OCO2)Nc1ccc(Cl)cn1 | 27.7 | 2.4 | 2.0 | 29.2 | nt | nt
